Here are results for five molecules from PubChem BioAssay.

A short description of assay [1]: small molecules captured by biotinylated probe aFSTL3 – biochemical, small-molecule microarray, fluorescence 635/667, stem cell growth factor project, primary screen (AID 1064).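 Note: measures binding of the biotinylated anti-FSTL3 antibody to printed compounds.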 The settings on record: higher = more signal.
Assay [2] in a line: binders from COS7 lysate, DM2A8 probe, primary screen, torsin A project, cell lysate, small-molecule microarray, fluorescence 635/667 (AID 1065). The settings on record: higher = more signal, COS7 lysate expressing mutant human TOR1A.
The nature of assay [3]: small molecules captured by biotinylated probe aFGF2 – biochemical, small-molecule microarray, fluorescence 635/667, stem cell growth factor project, primary screen (AID 1067).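 Note: measures binding of biotinylated aFGF2 protein to printed compounds on slides; z-score merges feature fluorescence and signal-to-noise across triplicate slides.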 To be noted: higher = more signal.
The nature of assay [4]: small molecules captured by biotinylated probe aFGF10 – biochemical, small-molecule microarray, fluorescence 635/667, stem cell growth factor project, primary screen (AID 1071).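 Note: score merges 667 nm spot intensity and signal to noise from triplicate slides.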 The settings on record: higher = more signal.
In assay [5] the target is Neurogenic locus notch homolog protein 2 (Homo sapiens) (UniProt Q04721). Kind of assay: small molecules binding Notch2 protein – biochemical, small-molecule microarray, 635 nm fluorescence, stem cell growth factors, primary screen (AID 1073). The settings on record: higher = more signal.
For assay [6], the target named is Pro-neuregulin-1, membrane-bound isoform (Homo sapiens) (UniProt Q02297). The assay is described as follows: small molecules binding neuregulin-1 protein – biochemical, small-molecule microarray, fluorescence 635/667, psychiatric disease protein project, primary screen (AID 1075).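 Note: score combines 667 nm spot fluorescence with signal to noise.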 To be noted: NRG1 binding, 635 nm fluorescence, higher = more signal.
Pro-neuregulin-1, membrane-bound isoform (Homo sapiens), sequence (Q02297 whole entry, looked up, the tested form may be a part, canonical isoform): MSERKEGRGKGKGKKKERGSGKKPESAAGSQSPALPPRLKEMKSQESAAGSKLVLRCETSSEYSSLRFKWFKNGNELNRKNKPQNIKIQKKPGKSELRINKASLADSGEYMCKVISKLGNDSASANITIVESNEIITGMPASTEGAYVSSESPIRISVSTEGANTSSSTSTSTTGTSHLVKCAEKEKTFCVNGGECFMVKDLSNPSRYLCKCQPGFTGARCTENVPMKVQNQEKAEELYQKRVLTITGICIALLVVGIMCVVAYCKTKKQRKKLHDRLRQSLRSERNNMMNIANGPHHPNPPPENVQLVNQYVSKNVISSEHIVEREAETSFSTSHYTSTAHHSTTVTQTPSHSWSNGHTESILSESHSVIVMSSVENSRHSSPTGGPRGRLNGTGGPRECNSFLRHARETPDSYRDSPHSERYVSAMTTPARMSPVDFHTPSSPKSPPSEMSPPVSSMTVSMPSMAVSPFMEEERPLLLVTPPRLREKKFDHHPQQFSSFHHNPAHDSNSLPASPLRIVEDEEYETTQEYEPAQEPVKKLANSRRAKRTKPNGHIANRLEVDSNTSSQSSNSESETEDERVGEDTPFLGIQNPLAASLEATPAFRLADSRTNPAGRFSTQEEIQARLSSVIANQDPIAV
The subject of assay [7] is Neuregulin-1 EGF-like domain. The assay is described as follows: small molecules binding NRG1 EGF domain – biochemical, small-molecule microarray, 635 nm fluorescence, primary screen (AID 1081).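 Note: binding of the protein to compounds printed on small-molecule microarray slides.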 To be noted: higher = more signal.
Assay [8] is described as follows: FRG1 expression reporter modulators in myotubes – cell-based, C2C12 myotubes, firefly/Renilla luciferase, luminescence, FRG1 inhibition for FSHD, primary screen (AID 1084). To be noted: FRG1 promoter luciferase, higher = more signal, called active from +8 up or from −8 down.
The nature of assay [9]: small molecules captured by biotinylated probe aFST – biochemical, small-molecule microarray, fluorescence 635/667, stem cell growth factor project, primary screen (AID 1086).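 Note: score merges 667 nm fluorescence with signal-to-noise of each printed compound spot.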 The settings on record: higher = more signal.
Assay [10] can be described thus: binders of probe aHhip on microarray, primary screen, stem cell growth factor project, biochemical, small-molecule microarray, fluorescence 635/667 (AID 1087).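 Note: score merges spot fluorescence at 667nm with spot signal to noise ratio.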 The settings on record: higher = more signal.
For assay [11], the system named is PRMT1 (protein arginine N-methyltransferase 1). Kind of assay: small molecules binding arginine methyltransferase PRMT1 – biochemical, small-molecule microarray, 635 nm fluorescence, primary screen (AID 1088).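 Note: binding of Prmt1 protein to compounds spotted on small-molecule microarray slides.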 To be noted: higher = more signal.
Assay [12] in a line: growth effects on S. cerevisiae YJM789 – YJM789 clinical isolate, OD600, 24 h, basal, primary screen (AID 1089).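 Note: growth of clinical yeast isolate S. cerevisiae YJM 789 seeded 1000 cells per well; test concentration not given here.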 The settings on record: higher = more signal, called active from +8 up or from −8 down.
Assay [13] in a line: S. pombe growth modifiers, basal conditions – strain 972, OD600, 24 h, no modulator, primary screen (AID 1090).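 Note: basal condition with compound alone and no growth modifier present; test concentration not given here.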 The settings on record: S. pombe 972 growth, higher = more signal, called active from +8 up or from −8 down.
Assay [14] is described as follows: budding yeast growth modifiers under rapamycin – strain BY4716, OD600, 96 h, primary screen (AID 1091). Note: test concentration not given here. To be noted: S. cerevisiae BY4716 + rapamycin, higher = more signal, called active from +8 up or from −8 down.
Assay [15] deals with Torsin-1A-interacting protein 2 (Homo sapiens) (UniProt Q8NFQ8). The assay is described as follows: small molecules binding lysate-expressed LULL1 – cell lysate, human LULL1 lysate, 635/667 nm fluorescence, primary screen (AID 1092).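 Note: probe is lysate of COS7 cells overexpressing human LULL1; score merges per-feature 667 nm fluorescence with signal-to-noise.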 To be noted: small-molecule microarray, hLULL1 lysate binding, 635 nm fluorescence; higher = more signal.
Torsin-1A-interacting protein 2 (Homo sapiens), sequence (Q8NFQ8 whole entry, looked up): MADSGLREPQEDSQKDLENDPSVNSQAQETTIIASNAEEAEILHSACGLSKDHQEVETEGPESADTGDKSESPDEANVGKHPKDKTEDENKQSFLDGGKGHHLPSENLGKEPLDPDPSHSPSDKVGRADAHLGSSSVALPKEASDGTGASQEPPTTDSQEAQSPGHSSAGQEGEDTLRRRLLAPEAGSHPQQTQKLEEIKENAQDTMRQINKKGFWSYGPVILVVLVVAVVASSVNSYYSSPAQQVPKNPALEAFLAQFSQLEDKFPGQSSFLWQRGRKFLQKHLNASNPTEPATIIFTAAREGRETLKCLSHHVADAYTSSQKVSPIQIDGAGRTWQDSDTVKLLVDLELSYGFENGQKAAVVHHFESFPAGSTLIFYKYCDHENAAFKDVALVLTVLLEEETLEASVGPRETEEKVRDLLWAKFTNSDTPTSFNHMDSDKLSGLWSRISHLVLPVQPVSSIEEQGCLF
Assay [16] is described as follows: optical density change of DRC41 E. coli – strain DRC41, OD650, 24 h, E. coli filamentation project, primary screen (AID 1093).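 Note: MC1000 strain lacking acrAB efflux and sulA so SOS filamentation is blocked; test concentration not given here.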 The settings on record: E. coli DRC41 growth, higher = more signal, called active from +8 up or from −8 down.
A short description of assay [17]: probe aLefty2 binding to arrayed compounds – biochemical, biotinylated probe, 635/667 nm fluorescence, primary screen (AID 1094).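 Note: score merges spot fluorescence near 667 nm with spot signal-to-noise ratio.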 The settings on record: small-molecule microarray, higher = more signal.
The test system of assay [18] is Noggin (protein binding on small-molecule microarray). The assay is described as follows: small molecules binding Noggin protein – biochemical, 635/667 nm fluorescence, primary screen (AID 1095).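 Note: score merges 667 nm feature fluorescence with signal to noise over triplicate slides.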 To be noted: 635 nm fluorescence, higher = more signal.
In assay [19] the target is Neurogenic locus notch homolog protein 3 (Homo sapiens) (UniProt Q9UM47). Kind of assay: small molecules binding NOTCH3 protein – biochemical, 635/667 nm fluorescence, primary screen (AID 1096). The settings on record: small-molecule microarray, 635 nm fluorescence, higher = more signal.
Neurogenic locus notch homolog protein 3 (Homo sapiens), sequence (Q9UM47 whole entry, looked up): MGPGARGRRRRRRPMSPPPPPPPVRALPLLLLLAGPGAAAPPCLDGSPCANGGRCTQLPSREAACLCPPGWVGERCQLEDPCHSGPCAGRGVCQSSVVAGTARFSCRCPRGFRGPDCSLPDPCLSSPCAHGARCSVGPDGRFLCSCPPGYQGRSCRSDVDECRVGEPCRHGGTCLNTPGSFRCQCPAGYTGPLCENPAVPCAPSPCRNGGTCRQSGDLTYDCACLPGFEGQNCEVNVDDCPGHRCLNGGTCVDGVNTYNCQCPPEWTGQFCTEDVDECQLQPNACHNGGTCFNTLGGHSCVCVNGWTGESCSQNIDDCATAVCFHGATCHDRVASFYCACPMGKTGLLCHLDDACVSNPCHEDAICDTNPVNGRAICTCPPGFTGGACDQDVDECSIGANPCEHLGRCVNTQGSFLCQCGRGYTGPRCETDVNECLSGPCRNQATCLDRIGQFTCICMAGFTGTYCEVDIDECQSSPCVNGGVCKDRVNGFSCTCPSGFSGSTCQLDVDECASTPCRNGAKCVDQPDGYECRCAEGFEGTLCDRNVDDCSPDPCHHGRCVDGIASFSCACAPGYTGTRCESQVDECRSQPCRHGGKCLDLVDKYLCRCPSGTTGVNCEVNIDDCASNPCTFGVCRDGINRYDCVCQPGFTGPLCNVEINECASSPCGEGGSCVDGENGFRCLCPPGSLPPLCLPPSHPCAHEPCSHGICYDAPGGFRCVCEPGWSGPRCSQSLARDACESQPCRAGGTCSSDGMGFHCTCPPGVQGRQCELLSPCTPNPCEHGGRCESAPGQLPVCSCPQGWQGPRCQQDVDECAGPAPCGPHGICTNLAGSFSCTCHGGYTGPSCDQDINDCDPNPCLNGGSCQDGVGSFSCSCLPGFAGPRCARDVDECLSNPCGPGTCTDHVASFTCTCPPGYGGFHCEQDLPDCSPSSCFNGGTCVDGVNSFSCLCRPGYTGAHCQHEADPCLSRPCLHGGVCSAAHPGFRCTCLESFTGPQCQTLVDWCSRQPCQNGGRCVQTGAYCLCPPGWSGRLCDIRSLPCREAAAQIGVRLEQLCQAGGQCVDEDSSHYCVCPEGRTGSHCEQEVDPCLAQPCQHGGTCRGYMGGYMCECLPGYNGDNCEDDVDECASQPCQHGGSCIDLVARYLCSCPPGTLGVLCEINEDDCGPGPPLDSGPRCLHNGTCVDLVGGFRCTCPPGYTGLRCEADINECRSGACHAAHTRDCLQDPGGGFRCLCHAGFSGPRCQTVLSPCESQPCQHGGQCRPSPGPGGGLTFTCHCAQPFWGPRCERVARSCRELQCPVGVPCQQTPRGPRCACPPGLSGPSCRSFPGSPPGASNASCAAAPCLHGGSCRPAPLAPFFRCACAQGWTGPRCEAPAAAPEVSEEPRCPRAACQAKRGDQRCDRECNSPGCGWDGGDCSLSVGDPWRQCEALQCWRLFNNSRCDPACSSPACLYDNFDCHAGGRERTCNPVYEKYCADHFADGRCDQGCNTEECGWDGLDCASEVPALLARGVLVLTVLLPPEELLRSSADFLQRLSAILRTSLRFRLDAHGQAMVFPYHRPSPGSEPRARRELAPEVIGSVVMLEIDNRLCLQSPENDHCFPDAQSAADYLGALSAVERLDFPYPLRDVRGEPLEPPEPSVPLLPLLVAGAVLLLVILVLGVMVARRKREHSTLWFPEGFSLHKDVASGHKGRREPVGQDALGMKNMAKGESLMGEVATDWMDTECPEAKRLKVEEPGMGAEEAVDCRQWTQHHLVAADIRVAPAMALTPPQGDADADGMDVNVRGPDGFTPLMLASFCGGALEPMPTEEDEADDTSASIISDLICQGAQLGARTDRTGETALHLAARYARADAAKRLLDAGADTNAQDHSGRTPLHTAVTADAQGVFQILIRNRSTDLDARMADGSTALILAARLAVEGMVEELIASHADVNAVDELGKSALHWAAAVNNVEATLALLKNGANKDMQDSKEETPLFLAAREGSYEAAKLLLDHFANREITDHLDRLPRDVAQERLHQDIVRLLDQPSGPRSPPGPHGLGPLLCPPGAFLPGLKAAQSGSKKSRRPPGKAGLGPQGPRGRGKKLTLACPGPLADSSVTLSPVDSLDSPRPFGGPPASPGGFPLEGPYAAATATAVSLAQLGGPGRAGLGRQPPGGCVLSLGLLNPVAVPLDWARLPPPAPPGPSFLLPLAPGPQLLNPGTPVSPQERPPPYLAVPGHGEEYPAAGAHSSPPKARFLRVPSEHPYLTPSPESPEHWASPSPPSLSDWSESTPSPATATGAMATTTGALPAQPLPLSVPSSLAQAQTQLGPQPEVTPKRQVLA
Assay [20] in a line: probe aEGFR binding to arrayed compounds – biochemical, biotinylated probe, 635/667 nm fluorescence, primary screen (AID 1097).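 Note: probe is a biotinylated anti-EGFR antibody binding compounds printed on slides; score combines fluorescence near 667 nm and signal to noise of each spot.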 To be noted: small-molecule microarray, higher = more signal.

Activity calls are given as the source filed them.

Regarding `C=CCOC(=O)[C@@H]1[C@H]2C(=O)O[C@H](c3ccccc3)[C@H](c3ccccc3)N2[C@H](c2ccc(OCCOC(=O)[C@H]3C[C@H]4C(=O)N[C@@H](CCCCN(C)C)C(=O)N4[C@H]3c3ccc(O)cc3)cc2)[C@@]12C(=O)Nc1ccc(I)cc12`, the composite z-score in assay [1] was -0.139; in assay [2], 1.43; in assay [3] it was -0.0583; in assay [4], 0.454; in assay [5], -0.0871; in assay [6], 0.655. Besides, the composite z-score in assay [7] was 1.33; in assay [9] it was 0.166; in [10], 0.0373; in assay [11] it was 1.53; in [15], 2.68; in assay [17], -0.0686. Besides, the composite z-score was 1.93 in [18], 1.1 in assay [19] and -0.0487 in assay [20]. Besides, the z-score in assay [8] is 0.921 (inactive); in [12], 1.16 (inactive); in assay [13], -2.52 (inactive); in assay [14], 1.35 (inactive); in assay [16], -1.27 (inactive).

In the case of `Cc1ccc(S[C@]2(C(=O)NCC(F)(F)F)CC(=O)N(Cc3ccccc3C(F)(F)F)[C@@H]2c2ccc(CO)cc2)cc1`, the composite z-score in [1] is 0.953; in [2] it was -0.0728; in assay [3], -0.1; in assay [4], -0.0379; in assay [5] it was -1.14; in assay [6] it was -0.401. Besides, the composite z-score in assay [7] is 0.573; in assay [9], -0.606; in [10], -0.191; in assay [11], 0.895; in assay [15] it was 1.67; in assay [17], 0.145. Also, the composite z-score in [18] is -0.872; in assay [19], -0.462; in assay [20], -0.0416. The z-score is -1.82 (inactive) in assay [8]; -0.837 (inactive) in assay [12]; 0.0848 (inactive) in assay [13]; -0.203 (inactive) in assay [14]; -0.254 (inactive) in [16].

As for `CCC(CC)C(O)C1C=CC2C(=O)N(c3ccccc3)C(=O)C2N1Nc1ccccc1F` (stereo not given), the composite z-score in assay [1] is -0.226; in assay [2], 1.01; in [3] it was -0.0222; in [4] it was 0.715; in assay [5] it was 1.48; in [6], 1.29. In addition, the composite z-score amounted to 1.38 in assay [7]; 1 in assay [9]; 0.0373 in assay [10]; 0.203 in assay [11]; 3.23 in [15]; 0.172 in assay [17]. Moreover, the composite z-score in assay [18] was -0.19; in assay [19], 0.78; in [20], -0.04. Further, the z-score in [8] was -0.556 (inactive); in assay [12] it was 0.175 (inactive); in [13], 0.44 (inactive); in assay [14] it was -0.0875 (inactive); in assay [16], -0.636 (inactive).

As for `C[C@@H]1ON(c2ccc(I)cc2)[C@H](c2cccc(NC(=O)OCC3c4ccccc4-c4ccccc43)c2)[C@H]1C(=O)N1C(=O)OC[C@H]1Cc1ccccc1`, the composite z-score in assay [1] is -0.162; in assay [2], 0.382; in [3], -0.132; in assay [4], 0.15; in assay [5], 0.524; in assay [6], 0.608. Further, the composite z-score in [7] was determined as 0.0222; in [9], 0.0393; in assay [10], 0.132; in assay [11], 0.908; in assay [15], 0.77; in [17], 0.437. Moreover, the composite z-score in [18] came to 0.493; in [19] it was 0.893; in [20], 0.0773. The z-score in [8] was 0.108 (inactive); in assay [12] it was 0.882 (inactive); in assay [13] it was 0.534 (inactive); in assay [14], 1.33 (inactive); in [16], 1.28 (inactive).

Regarding `N#Cc1ccc(-c2cccc(=O)o2)cc1`, the composite z-score in assay [1] is -0.5; in [2] it was 0.316; in assay [3], -0.103; in [4] it was 0.248; in assay [5], 0.601; in assay [6] it was 0.114. For the same molecule, the composite z-score in assay [7] is 0.678; in assay [9] it was 0.445; in assay [10], -0.166; in assay [11], 1; in assay [15], 0.552; in assay [17], -0.212. The composite z-score in assay [18] is 0.671; in [19] it was 0.718; in assay [20], -0.0794. The z-score in [8] was 0.563 (inactive); in assay [12], -0.24 (inactive); in assay [13], -0.537 (inactive); in assay [14], 0.805 (inactive); in [16], -0.675 (inactive).
